Screens deposited in PubChem BioAssay by several laboratories.
A selection: hits, their analogues and other compounds. The true share with any hit is near 13%.
L major viab = Leishmania major promastigote growth inhibition, primary screen; Leishmania major promastigotes, resazurin fluorescence viability; hit rate 9% among 200,000; inhibition, % at 10 µM; in the data active means inhibition above about 50%;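 further: promastigotes grown with compound for 44 hours at 28 °C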
CHOP inh = inhibitors of CHOP promoter induction, primary screen, cell-based, unfolded protein response, luciferase reporter; CHO-K1 CHOP-promoter luciferase, tunicamycin-induced, 15-18 h; inhibition, % at 10 µM; hit rate 3.8% among 220,000;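 active means compounds that reduced the stress-induced luciferase reporter signal by more than about 70% of percent inhibition, limit read from the data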;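 further: 0% = tunicamycin plus vehicle and 100% = wells without tunicamycin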
WT yeast gro inh = growth inhibition of WT strain, primary screen, mitochondrial fusion inhibitor project, WT and mutant strains, chemical genetic; AID 1362, 2008; mitochondrial fusion phenotypic screen; hit rate 2.1% among 190,000; inhibition, % at 10 µM; in the data active means inhibition above about 58%; tested in S. cerevisiae
RAM network inh = inhibitors of the yeast RAM network, primary screen, dse1pr::URA3 reporter, 5-FOA selection. inhibition, % at 50 µM. AID 868, 2007. S. cerevisiae dse1pr::URA3 reporter, 5-FOA growth OD615, 2 d; analog-sensitive cbk1-as2 kinase mutant strain. hit rate 1.8% among 190,000;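 active means inhibition above a set limit, 3 SD over mean compound inhibition, cut at about 8.4% in these data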;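 further: 0% = DMSO-only wells with no growth and 100% = 10 µM 1-NA-PP1 full growth; inhibition rescues growth on 5-FOA so higher OD means more RAM inhibition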
* marks the source's active call; other numbers are inactive results; . = not tested or not shown.

SMILES | L major viab | CHOP inh | WT yeast gro inh | RAM network inh
COc1ccc(C2N(Cc3ccccc3)CCN2Cc2ccccc2)cc1[N+](=O)[O-] | 3 | -8 | 5 | 4
COC(=O)CC1C(=O)NCCN1C(=O)CSc1nc2cc(Cl)ccc2o1 (stereo unspecified) | -3 | 9 | -3 | -1
N#C/C(=C/c1cn(CC(=O)O)c2ccccc12)C(=O)NCc1ccccc1 | 6 | -2 | -11 | 4
COc1ccc(NC(=O)c2nc(C)n(-c3ccc([N+](=O)[O-])cc3)n2)cc1 | 16 | 12 | 7 | 2
O=C(c1ccco1)N1CCN(S(=O)(=O)c2ccccc2[N+](=O)[O-])CC1 | -8 | 26 | -7 | 0
CCCC(=O)OC(C(=O)Nc1cc(C(F)(F)F)ccc1Cl)c1ccccc1 (stereo unspecified) | 90* | 27 | 49 | 7
Cc1ccc(NC(=O)C2CCCN2C(=O)NC2CCCCC2)cc1 (stereo unspecified) | -4 | 6 | -4 | 2
COc1cc(-c2nc3ccc4ccccc4c3c3c2CCC3)cc(OC)c1OC | 27 | 57 | 0 | 4
CCCCOc1ccc2c(c1)/C(=C(\C(Cl)=C(Cl)Cl)[N+](=O)[O-])N2 | 9 | 20 | -11 | 1
Cc1occc1-c1nnc(SCC(=O)Nc2ccccc2)n1CCc1ccccc1 | 66* | 24 | 18 | 0
Cc1ccc(Sc2ccc(NC(=O)CCl)cc2)cc1C | 100* | -63 | 66* | -2
CCOC(=O)c1cnn(CCOC(=O)c2ccccc2)c1NC(=O)c1ccccc1 | -4 | -1 | -5 | 4
CC(C)c1ccc(-n2c(-c3ccccc3)c[n+]3c2CCc2ccccc2-3)cc1 | 100* | 65 | 49 | 7
Cc1cc(NC(=O)CN2C(=O)NC3(CCCCC3C)C2=O)no1 (stereo unspecified) | 58* | 2 | 2 | 0
CS(=O)(=O)N(CC(=O)NCCSc1ccccn1)c1cccc2ccccc12 | 37 | 4 | -5 | 3
CC1=C(C(=O)OC(C)C)C(c2cn(-c3ccccc3)nc2-c2cccs2)NC(=O)N1 (stereo unspecified) | 33 | 12 | 0 | -1
Cc1cccc(NC(=S)N2CCC(N(C)CC3CCCO3)CC2)c1C (stereo unspecified) | 82* | 8 | -20 | 2
COc1ccccc1N1CCN(C(=O)c2ccc(C(C)(C)C)cc2)CC1 | 11 | 96* | 41 | 0
CCS(=O)(=O)NCC(c1cccnc1)N1CCN(c2ccccc2F)CC1 (stereo unspecified) | 78* | 3 | 16 | -1
Cc1ccc2nc(C)c3c(c2c1)COC3 | 14 | 5 | 22 | 2
CCCCOP(=O)(c1ccc(N(C)C)cc1)C(Nc1ccccc1)c1ccccc1 (stereo unspecified) | 41 | 50 | 81* | 4
COC(=O)c1ccc(CSc2nc3c(c(=O)n2-c2ccc(C)cc2)SCC3)o1 | 97* | -10 | 15 | 3
CCOc1ccccc1NC(=S)NC1CCCCC1 | 92* | 5 | 5 | 0
O=C(C/C=N\OCc1ccc([N+](=O)[O-])cc1)Nc1ccc(Br)cc1 | 2 | -5 | 13 | 5
CC(C)CNC(=S)NC1CC2CCCC(C1)N2Cc1ccco1 (stereo unspecified) | 62* | 8 | 34 | 0
SMILES | L major viab | CHOP inh | WT yeast gro inh | RAM network inh
CCCCOC(=O)NS(=O)(=O)c1sc(CC(C)C)cc1-c1ccc(Cn2c(CC)nc3c(C)cc(C)nc32)cc1 | . | -2 | . | .
O=c1cc(NS(=O)(=O)c2ccccc2)nc(SCc2ccccc2Cl)[nH]1 | 0 | 26 | 0 | 2
Clc1ccc(-n2cccc2CN2CCc3c([nH]c4ccccc34)C2c2ccccn2)nc1 (stereo unspecified) | 96* | -11 | 49 | 1
CC1CN(C2CCN(C(=O)COc3ccc(Cl)cc3)CC2)CC(C)O1 (stereo unspecified) | 92* | -8 | 9 | 4
Cc1ccc(NC(=O)c2ccc(CNc3c(N4CCC(C)CC4)c(=O)c3=O)cc2)cc1 | . | 6 | . | .
CCOc1ccc2nc(SCc3ccc(CC(=O)O)cc3)c(C#N)cc2c1 | -5 | 19 | -15 | 9.5*
Cc1oc2c(CN3CCCC3)c(O)ccc2c(=O)c1Oc1ccccc1Br | 49 | -8 | 5 | 0
CCOC(=O)c1nnn(-c2nonc2N)c1CN(C)Cc1ccccc1 | -3 | 81* | 6 | 2
O=C(Oc1nsnc1N1CCOCC1)N1CCOCC1 | 9 | 71* | 10 | 1
OCCC1CN(Cc2nc(-c3ccc(F)cc3)cs2)CCN1CCc1ccccc1 (stereo unspecified) | 85* | 24 | -14 | 0
O=[N+]([O-])c1cc(-c2nc(-c3ccncc3)no2)cc([N+](=O)[O-])c1 | 94* | -5 | 18 | 0
O=C(CSc1ccccc1)Nc1cc(S(=O)(=O)N2CCOCC2)ccc1N1CCOCC1 | 30 | 1 | -9 | 2
Cc1ccc(/C=N/NS(=O)(=O)c2ccccc2)o1 | 0 | 20 | 13 | 2
Cc1ccc(S(=O)(=O)N2CCC(C)CC2)c([N+](=O)[O-])c1 | 6 | 15 | -8 | -1
CCn1c(C)nc2cc(C(=O)N/N=C/c3ccc(OC)cc3)ccc21 | -2 | -10 | -6 | -1
O=[N+]([O-])c1ccc(N/N=C\c2ccccc2OCc2ccccc2)cc1 | 53* | 76* | -4 | 5
CCOc1cc(S(=O)(=O)N(Cc2ccccc2)Cc2ccccc2)c(OCC)cc1-n1cnnn1 | 92* | -4 | 11 | 7
COc1ccc(NC(=O)CCC(=O)N/N=C/c2ccc([N+](=O)[O-])s2)cc1 | 100* | -65 | 75 | 2
CC1=CC(=C2C(=O)c3ccccc3C2=O)C=C(C)N1C | 6 | 21 | 10 | 0
O/C(=C\Sc1nnc(Cc2ccccc2)o1)c1ccc(F)cc1 | -5 | -4 | 10 | 2
CCOC(=O)N1CCC(N2CCCC(C(=O)c3cc(F)ccc3OC)C2)CC1 (stereo unspecified) | 82* | 15 | -8 | 1
OC(COCCC12CC3CC(CC(C3)C1)C2)CN1CCCC1 (stereo unspecified) | 91* | -6 | 27 | 2
NC(=O)C1CCN(C(=O)/C=C/c2ccco2)CC1 | -9 | -18 | -8 | 3
Cc1nn(Cc2nnc(SCC(=O)Nc3ccc(Cl)cc3)n2C)c(C)c1[N+](=O)[O-] | . | 10 | . | .
Brc1cccc(-c2nnc3sc(CN4CCCCC4)cn23)c1 | 5 | 4 | 8 | 3
SMILES | L major viab | CHOP inh | WT yeast gro inh | RAM network inh
COc1ccc(/C=C2\SC(=N)N(c3nccs3)C2=O)cc1OC | 97* | -105 | 33 | -1
Cc1ccc2nc(SCc3nnc(-c4ccccc4Br)o3)[nH]c2c1 | 18 | 15 | -8 | 2
O=C(CSc1ccsc1[N+](=O)[O-])N1CCN(c2ccccn2)CC1 | 2 | 6 | -10 | 1
Cc1cccc(N2C(=O)C(Oc3ccc(Cl)cc3Cl)C2C(=O)O)c1C (stereo unspecified) | -6 | 20 | 7 | 3
CCc1ccc(C(=O)COC(=O)c2n[nH]c3ccccc23)cc1 | -2 | 69 | 11 | 2
O=C(Cn1nc(-c2ccccc2Cl)ccc1=O)Nc1ccccc1-c1ccccc1 | 2 | 12 | 67* | 3
